# Where “and” joins values, the source holds several entries; their conditions need not be identical. Equal entries are not always repeated. Inconclusive results are not listed. Unmarked numbers belong to inactive results. Calls of active or inactive are those of the source. Calls come from the whole dose curve.
# Assay: p53 small molecule agonists, cell-based qHTS assay with rat liver microsomes: qHTS cell viability counter screen (AID 1963580); note: nearly all actives have a fitted effect of over 45% in size
# Settings: p53RE-bla HCT-116 + rat microsomes, ATP viability, 16 h; series mostly up to 66 µM; activity change, negative = cytotoxicity: at the top concentration
# Source text: National Center for Advancing Translational Sciences [NCATS]
# Division of Preclinical Innovation [DPI]
# U.S. Environmental Protection Agency [EPA]
# National Institutes of Environmental Health Sciences [NIEHS]
# National Toxicology Program [NTP]
# U.S. Food and Drug Administration [FDA]
# p53, a tumor suppressor protein, is activated following cellular insult, including DNA damage and other cellular stresses. The activation of p53 regulates cell fate by inducing DNA repair, cell cycle arrest, apoptosis, or cellular senescence. The activation of p53, therefore, is a good indicator of DNA damage and other cellular stresses. The CellSensor p53RE-bla HCT-116 cell line contains a stably integrated beta-lactamase reporter gene under control of the p53 response elements. The activation of the reporter gene under culture conditions can be detected by fluorescence intensity. This cell line was used to screen the Tox21 10K compound library in the condition of presence of rat liver microsomes and to identify agonists that activate the p53 signaling pathway after in vitro metabolic activation (Ooka et al., Archive of Toxicology 96:1975-1987, 2022). The cytotoxicity of the Tox21 compound library against the p53 RE-bla HCT-116 cell line was tested in parallel by measuring the intra cellular ATP content in the same wells.
# Tox21 Assay Protocol Summary:
# The p53RE-bla cells were dispensed at 4,000cells/3ul/well in 1536-well black-clear bottom plates. After the assay plates were incubated at 37 C, 5% CO2 incubator for 5 hours, 23 nL of compounds dissolved in DMSO, positive controls or DMSO only was transferred to the assay plate. Following compound addition, 3 uL of rat liver microsomes (Molecular Toxicology, Boone, NC) at final concentration of 0.5 mg/mL and 1uL of B-Nicotinamide adenine dinucleotide 2'-phosphate (NADPH) at final concentration of 0.5 mg/mL were transferred to the assay plate. The plates were incubated at 37 C for 16 hours. 1 uL of LiveBLAzer detection mixture was added to each well and the plates were incubated at room temperature in the dark for 2 h. Fluorescence intensity at 460 and 530 nm emission and 405 nm excitation were measured by an Envision plate reader. For cell viability readout that measures cytotoxicity, 4 ul/well of CellTiter-Glo reagent was added into the assay plates using a Flying Reagent Dispenser. After 30 min incubation at room temperature, the luminescence intensity in the plates was measured using a ViewLux plate reader.
# % is set by controls: 0 for no effect and ±100 for the full control effect; potency is the fitted concentration of half-maximal effect.
SMILES,"activity change, negative = cytotoxicity",Potency
O=Cc1ccc([N+](=O)[O-])cc1,-2.03%,
CO[C@H]1C=CO[C@@]2(C)Oc3c(C)c(O)c4c(O)c(c(/C=N/N5CCN(C)CC5)c(O)c4c3C2=O)NC(=O)/C(C)=C\C=C[C@H](C)[C@H](O)[C@@H](C)[C@@H](O)[C@@H](C)[C@H](OC(C)=O)[C@@H]1C,,inactive
COC(=O)c1cc(Cl)ccc1NS(=O)(=O)C(F)(F)F,-8.57% [at 30.3 µM],
C=CCOC(=O)CCCCCC,-11.8%,
O=C1c2ccccc2C(=O)C1c1ccc2cc(S(=O)(=O)O)cc(S(=O)(=O)O)c2n1,25.8%,
CCCCCCCCCCCCCCCCCC(=O)OCC(CC)CCCC (stereo not given),-2.38%,
C1COCCO1,0.629%,
CCCCN(CCCC)CCCCCCN(CCCC)CCCC,1.37%,
O=[N+]([O-])c1ccc(F)cc1F,3.15%,
CC(=O)Nc1ccc(N=Nc2cc(C)ccc2O)cc1,-8.38%,
CC(=O)S[C@H](C(=O)N[C@H]1Cc2ccccc2[C@H]2CCC[C@@H](C(=O)O)N2C1=O)C(C)C,14.2%,
[O-][n+]1ccc(Cl)cc1,-7.89%,
CC(=O)OCCc1ccccc1,3.5%,
O=C(O[C@@H](C(=O)O)[C@@H](OC(=O)c1ccccc1)C(=O)O)c1ccccc1,7.24%,
CC1(C)C(=O)N(Br)C(=O)N1Cl,-0.918%,
CC(C)C(=O)OC(=O)C(C)C,-6.69%,
CCCCCCN,0.896%,
Cc1c(N)cccc1C(F)(F)F,-2.81% [at 30.3 µM],
c1coc(CNc2ncnc3nc[nH]c23)c1,-6.42%,
CCOc1ccccc1C(N)=O,-15.2% [at 30.3 µM],

SMILES,"activity change, negative = cytotoxicity",Potency
CCCN1C=CN(C)C1,-0.929%,
COc1cc(OC)nc(O[C@H](C(=O)O)C(OC)(c2ccccc2)c2ccccc2)n1,12.4% [at 30.3 µM],
C=CCCCCCCCCC(=O)OCCCC,-2.96%,
COc1ccc(N=[N+]([O-])c2ccc(OC)cc2)cc1,-0.895%,
CC(=O)OC[C@H]1O[C@@H](OC(C)=O)[C@H](OC(C)=O)[C@@H]1OC(C)=O,6.25% [at 30.3 µM],
CN(C)C(=S)SC(=S)N(C)C,,16.6 µM (active) and 5.76 µM (active)
O=S(=O)(O)CCN1CCN(CCO)CC1,-6.81%,
CCC(C)(Oc1ccc(C2(c3ccc(OC(C)(CC)C(=O)O)cc3)CCCCC2)cc1)C(=O)O (stereo not given),-2.18% [at 30.3 µM],
CCCCC(C)C(=O)O (stereo not given),-3.08%,
O=C(O)[C@@H](O)[C@H](O)[C@H](O)[C@@H](O)C(=O)O,-4% [at 30.3 µM],
CC1CCCC(=O)C1=O (stereo not given),3.95%,
C[N+](C)(CCOc1ccccc1)Cc1cccs1,-2.31% [at 30.3 µM],
CC(=N\O)/C(C)=N/O,20.1%,
CCCCCCCC/C=C\CCCCCCCC(=O)OCCCC,7.39% [at 13.5 µM],
C[C@H]1C[C@H](O)c2ccsc2S1(=O)=O,-2.28% [at 30.3 µM],
CCCCCCCCOC(=O)CCCCCCCCC(=O)OCCCCCCCC,0.758%,
CC1(C)C(C=C(Cl)Cl)C1C(=O)OCc1cccc(Oc2ccccc2)c1 (stereo not given),,inactive
N[C@H](C(=O)O)c1ccc(O)cc1,4.85% [at 13.5 µM],
SCCSCCS,-5.84%,
CCc1c(C(=O)O)c(=O)cnn1-c1ccc(Cl)cc1,-12.2%,

# Reference: PubChem BioAssay (Tox21)
